Assay results as given in PubChem BioAssay (EPA / NIEHS).
Results filed as inconclusive are left out. Activity calls are given as the source filed them. How the source made its calls, unless noted: active means hit-call score of the fitted dose curve at least 0.9, where 1 is the maximum; inactive means score below 0.9.

How the values were obtained:
[1] = CCTE_Mundy_HCI_iCellGluta_NOG_NeuriteLength: CCTE's Neurite Outgrowth Assay in iCellGluta cells for Neurite Length, Mundy Lab (AID 2284318; active means hit-call score of the fitted dose curve at least 0.9, where 1 is the maximum)
Procedure, shortened: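 Automated high-content imaging of betaIII-tubulin (Alexa Fluor-488) and Hoechst-stained cells gave neurite length, normalized to the DMSO baseline.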

[2] = test system: TTR (gene 7276); assay: CCTE_GLTED_hTTR_0.5uM: CCTE's human Transthyretin (hTTR) Inhibition Assay, with 0.5uM TTR, Great Lakes Toxicology and Ecology Division (GLTED) Lab (AID 2284320)
Procedure, shortened: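 Probe (ANSA) displacement from 0.5 uM human transthyretin was followed by fluorescence (ex 380, em 475) after a 2 h incubation with chemical. Activity was scored as signal loss and fitted positively relative to DMSO.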

[3] = CCTE_Mundy_HCI_iCellGluta_NOG_NeuronCount: CCTE's Neurite Outgrowth Assay in iCellGluta cells for Neuron Count, Mundy Lab (AID 2284340; active means hit-call score of the fitted dose curve at least 0.9, where 1 is the maximum;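 further: cells fixed about 48 h after compound addition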)
Procedure, shortened: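 Neuron count read by automated high-content imaging of Hoechst 33342 and betaIII-tubulin/Alexa Fluor-488 labelling in human iPSC glutamatergic neurons. Activity fitted relative to DMSO.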

[4] = CCTE_Mundy_HCI_iCellGluta_NOG_NeuriteCount: CCTE's Neurite Outgrowth Assay in iCellGluta cells for Neurite Count, Mundy Lab (AID 2284342; active means hit-call score of the fitted dose curve at least 0.9, where 1 is the maximum;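 further: chemical exposure about 48 hours starting 2 hours after plating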)
[5] = test system: SERPINA7 (gene 6906); assay: CCTE_GLTED_hTBG: CCTE's human Thyroxine-binding Globulin (TBG) Inhibition Assay, Great Lakes Toxicology and Ecology Division (GLTED) Lab (AID 2284343; active means hit-call score of the fitted dose curve at least 0.9, where 1 is the maximum;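 further: active chemicals lower fluorescence versus DMSO baseline by displacing probe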)
Procedure, shortened: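 Human thyroxine-binding globulin was exposed to each chemical for 2 hours, during which the ANSA probe could be displaced. Fluorescence was then measured at 380/475 nm, and loss of signal was analysed relative to DMSO.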

[6] = Tanguay_ZF_120hpf_MO24: Oregon State University Tanguay Lab 24 Hour Post-fertilization zebrafish Assay for Mortality (AID 2284389)
Procedure, shortened: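 Embryo death at 24 hpf was recorded as present or absent in Tropical 5D zebrafish, dechorionated at 4 hpf and dosed statically from 6 hpf (28C, 0.64% DMSO); 5 uM trimethyltin chloride served as positive control.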

[7] = Tanguay_ZF_120hpf_CRAN: Oregon State University Tanguay Lab 120 Hour Post-fertilization zebrafish Assay for Craniofacial Malformation (AID 2284397)
Procedure, shortened: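 Scoring of craniofacial malformation as a binary endpoint was done at 120 hpf by brightfield microscopy and was not done in dead embryos. Exposure was static, starting at 6 hpf, in dechorionated wild-type embryos held singly at 28C with 0.64% DMSO final.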

[8] = Tanguay_ZF_120hpf_MORT: Oregon State University Tanguay Lab 120 Hour Post-fertilization zebrafish Assay for Mortality (AID 2284399)
Procedure, shortened: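 Mortality, recorded present/absent via brightfield imaging at 24 and 120 hpf, in 5D zebrafish embryos exposed statically from 6 hpf after pronase chorion removal. Exposure at 28C, 0.64% DMSO vehicle, DMSO baseline.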

[9] = Tanguay_ZF_120hpf_EDEM: Oregon State University Tanguay Lab 120 Hour Post-fertilization zebrafish Assay for Edema Malformation (AID 2284400)
Procedure, shortened: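 Edema recorded as a binary endpoint under brightfield at 120 hpf, excluding embryos that died. Exposure was static, sealed, 28C, from 6 hpf in dechorionated wild-type larvae, final DMSO 0.64%, DMSO as baseline.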

[10] = Tanguay_ZF_120hpf_BRN: Oregon State University Tanguay Lab 120 Hour Post-fertilization zebrafish Assay for Brain Region Malformation (AID 2284402)
Procedure, shortened: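 Binary brightfield scoring of brain malformation at 120 hpf in 5D wild-type larvae, chorion removed with pronase at 4 hpf. Static exposure began at 6 hpf, 28C, sealed plates, DMSO 0.64% (vol/vol) as vehicle baseline.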

[11] = Tanguay_ZF_120hpf_TCHR: Oregon State University Tanguay Lab 120 Hour Post-fertilization zebrafish Assay for Touch Responsive (AID 2284403)
Procedure, shortened: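 Binary touch-response calls are made at 120 hpf in 5D wild-type zebrafish larvae. These larvae were dechorionated with pronase and exposed singly from 6 hpf in sealed, dark plates at 28 °C with 0.64% DMSO final; dead embryos are excluded.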

[12] = CCTE_Padilla_ZF_Score.Craniofacial: CCTE's 144 Hour Post-fertilization zebrafish Assay Score for Craniofacial Malformation, Padilla Lab (AID 2284405)
Procedure, shortened: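 Craniofacial defects were scored at 6 dpf by two blinded observers using stereomicroscopy. Exposure of wild-type embryos began at 6–8 hpf in sealed wells of 10% Hanks' solution at 26C, with chemical removed by rinsing at 5 dpf.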

[13] = Tanguay_ZF_120hpf_DP24: Oregon State University Tanguay Lab 24 Hour Post-fertilization zebrafish Assay for Delayed Development (AID 2284390)
Procedure, shortened: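 Scored at 24 hpf as a binary present/absent call of delayed development by brightfield, with dead embryos not assessed. Embryos (5D wild type, chorion removed with pronase at 4 hpf) dosed statically from 6 hpf at 28 C in 0.64% DMSO.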

[14] = Tanguay_ZF_120hpf_ANY: Oregon State University Tanguay Lab 120 Hour Post-fertilization zebrafish Assay for Any Mortality and Malformation (AID 2284404)
Procedure, shortened: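 Dechorionated Tropical 5D wild-type embryos, one per well from 6 hpf, static exposure in sealed, dark plates at 28C until 120 hpf, 0.64% DMSO final. Brightfield scoring of mortality and malformations as binary presence/absence, pooling 13 morphology endpoints.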

[15] = Tanguay_ZF_120hpf_AXIS: Oregon State University Tanguay Lab 120 Hour Post-fertilization zebrafish Assay for Axial Malformation (AID 2284398)
Procedure, shortened: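 Scoring was binary (present or absent) for body-axis defects, judged by brightfield imaging at 120 hpf in surviving larvae. Exposure was static at 28C from 6 hpf in chorion-free 5D wild-type embryos, with 0.64% DMSO vehicle.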

[16] = TAMU_PeakParms_SingleDonor1434_Asystole: Texas A&M University (TAMU) 1.5-hr Human Induced Pluripotent Stem Cell (iPSC)-derived Cardiomyocytes Calcium (Ca+2) Flux Assay for Cardiotoxicity: Asystole (quiescence of beating) (AID 2284328; active means hit-call score of the fitted dose curve at least 0.9, where 1 is the maximum)
Procedure, shortened: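 Donor 1434 iPSC-cardiomyocytes exposed 90 min at 37C, 5% CO2, to 0.2, 1, 10 and 100 uM in 0.5% DMSO. Ca2+ dye fluorescence gave average peak frequency; POD is EC95, a 95% beat-rate drop versus controls.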

[17] = IUF_NPC1_cytotoxicity_72hr: Cytotoxicity Assessment at 72 hours in the Leibniz Research Institute for Environmental Medicine (IUF) Neural Progenitor Cell Proliferation Assay (NPC1) (AID 2284332; active means hit-call score of the fitted dose curve at least 0.9, where 1 is the maximum;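 further: rising LDH signal means more cytotoxicity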)
Procedure, shortened: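 Membrane-integrity loss is scored from LDH released into the medium, detected as resorufin fluorescence, with activity fitted upward relative to baseline. Test material stays on human fetal-derived progenitor spheres for 72 h.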

Measured: AC50

FC(F)(F)C(F)(F)C(F)(F)C(F)(F)CCI
active: [2] 75 µM | [5] 46.7 µM
not listed: [13] | [14] | [15] | [16] | [17]
inactive: all other assays above

O=C(Cl)C(F)(F)C(F)(F)C(F)(F)C(F)(F)C(F)(F)C(F)(F)C(F)(F)C(F)(F)F
active: [2] 0.491 µM | [5] 14.9 µM

OCC(F)(F)C(F)(F)C(F)(F)F
not listed: [2] | [5] | [15] | [16] | [17]
inactive: all other assays above

Cc1ccc(S(=O)(=O)OCC(F)(F)C(F)(F)C(F)(F)C(F)(F)C(F)(F)C(F)F)cc1
inactive: [6] | [7] | [8] | [9] | [10] | [11]

C=C(C)C(=O)OCC(F)(F)C(F)(F)C(F)(F)C(F)(F)C(F)(F)C(F)(F)C(F)(F)F
inactive: [6] | [7] | [8] | [9] | [10] | [11] | [12]

O=C(O)C(F)(F)C(F)(F)C(F)(F)C(F)(F)C(F)(F)C(F)(F)C(F)(F)C(F)(F)C(F)(F)C(F)(F)C(F)(F)C(F)(F)C(F)(F)F
active: [2] 10.3 µM
inactive: [6] | [7] | [8] | [9] | [10] | [11]

NC(=O)C(F)(F)C(F)(F)C(F)(F)C(F)(F)F
inactive: [6] | [7] | [8] | [9] | [10] | [11]

O=C(O)C(F)(OC(F)(F)C(F)(OC(F)(F)C(F)(F)C(F)(F)F)C(F)(F)F)C(F)(F)F (configuration not stated)
inactive: [6] | [7] | [8] | [9] | [10] | [11]

O=C(O)C(F)(F)C(F)(F)C(F)F
inactive: [6] | [7] | [8] | [9] | [10] | [11] | [14] | [12]
active: [2] 14.9 µM

C=CC(F)(F)C(F)(F)C(F)(F)C(F)(F)C(F)(F)C(F)(F)C(F)(F)C(F)(F)F
inactive: [6] | [7] | [15] | [8] | [9] | [10] | [11]

FC(F)(F)C(F)(F)C(F)(F)C(F)(F)C(F)(F)C(F)(F)C(F)(F)Br
inactive: [6] | [13] | [7] | [15] | [8] | [9] | [10] | [11] | [14]

CCCCCCCCC(F)(F)C(F)(F)C(F)(F)C(F)(F)C(F)(F)C(F)(F)F
inactive: [6] | [7] | [8] | [9] | [10] | [11]

O=S(=O)(O)c1ccc2ccccc2c1
active: [5] 24.5 µM

FC(F)(F)C(F)(F)C(F)(F)C(F)(F)C(F)(F)C(F)(F)C(F)(F)I
inactive: [6] | [7] | [8] | [9] | [10] | [11]

CCCCC(CC)COP(=O)(O)OCC(CC)CCCC (configuration not stated)
active: [5] 2.42 µM

O=C(O)C=C(C(F)(F)F)C(F)(F)F
inactive: [6] | [7] | [8] | [9] | [10] | [11]

CCO[Si](CCC(F)(F)C(F)(F)C(F)(F)C(F)(F)C(F)(F)C(F)(F)F)(OCC)OCC
inactive: [6] | [7] | [8] | [9] | [10] | [11]

FC(F)(F)C(F)(F)CNCC(F)(F)C(F)(F)F
inactive: [6] | [7] | [8] | [9] | [10] | [11]

O=C(O)C(F)(OC(F)(F)C(F)(OC(F)(F)C(F)(OC(F)(F)C(F)(F)C(F)(F)F)C(F)(F)F)C(F)(F)F)C(F)(F)F (configuration not stated)
inactive: [6] | [7] | [8] | [9] | [10] | [11]

FC1CC(F)(F)C(F)(F)C1(F)F (configuration not stated)
inactive: [6] | [7] | [15] | [8] | [9] | [10] | [11]

C=C(C)C(=O)OCCC(F)(F)C(F)(F)C(F)(F)C(F)(F)C(F)(C(F)(F)F)C(F)(F)F
inactive: [6] | [7] | [8] | [9] | [10] | [11]

O=C(O)C(F)(F)C(F)(F)F
inactive: [6] | [7] | [8] | [9] | [10] | [11] | [12]

C=CC(=O)OCC(F)(F)C(F)(F)C(F)(F)C(F)(F)C(F)(F)C(F)(F)C(F)(F)F
inactive: [6] | [7] | [8] | [9] | [10] | [11]

FC(F)(F)C(F)(F)C(F)(F)N(C(F)(F)C(F)(F)C(F)(F)F)C(F)(F)C(F)(F)C(F)(F)F
inactive: [6] | [7] | [15] | [8] | [9] | [10] | [11]

O=C(O)C(F)(F)C(F)(F)C(F)(F)C(F)(F)F
active: [2] 10.2 µM
inactive: [6] | [7] | [8] | [9] | [10] | [11]

O=C(O)C(F)(F)C(F)(F)C(F)(F)C(F)(F)C(F)(F)C(F)(F)C(F)(F)C(F)(F)C(F)(F)C(F)(F)C(F)(F)C(F)(F)F
active: [2] 11.6 µM | [8] 7.47 µM | [14] 26.3 µM
inactive: [6] | [7] | [9] | [10] | [11]

C=CC(F)(F)C(F)(F)C(F)(F)C(F)(F)C(F)(F)C(F)(F)C(F)(F)C(F)(F)C=C
inactive: [6] | [7] | [15] | [8] | [9] | [10] | [11]

OCCCC(F)(F)C(F)(F)C(F)(F)F
inactive: [6] | [7] | [8] | [9] | [10] | [11] | [14]

O=S(=O)(OCC(F)F)C(F)(F)F
inactive: [6] | [13] | [7] | [15] | [8] | [9] | [10] | [11]

OC[C@@H](O)[C@@H](O)[C@H](O)[C@@H](O)CO
inactive: [16] | [17]

OCC(F)(F)C(F)(F)C(F)(F)C(F)(F)C(F)(F)C(F)F
inactive: [6] | [7] | [8] | [9] | [10] | [11] | [12]
active: [2] 33.2 µM

O=S(=O)(OCCOC(F)(F)F)C(F)(F)F
inactive: [6] | [7] | [8] | [9] | [10] | [11]
